Screens deposited in PubChem BioAssay by National Center for Advancing Translational Sciences (NCATS).
SW480 rerep: inducers of DNA re-replication in SW480 colon cancer cells; SW480 DNA re-replication, Hoechst DNA content imaging, 48 h; Potency, µM (doses to about 46.1 µM), inactives show at the top dose re-replication activation, hits mostly activators; 1.8% of 340,000 active; AID 624297; note: potency is the fitted concentration of half-maximal effect; % of control where 0% means no effect; nearly all actives have a fitted effect of over 55% in size
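250 cells/well; 23 nL cpd via pin tool; 48 hr, 37 C, 5% CO2; Hoechst 40 min; imager read of total nuclear intensity, ex 405/em 500-530 nm.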
DT40 TDP1 no CPT: qHTS for Inhibitors of human tyrosyl-DNA phosphodiesterase 1 (TDP1): qHTS in cells in absence of CPT; Potency, µM (series often up to 46.2 µM), without a hit: at the top dose activity change, negative = growth inhibition, most hits filed as inhibitors; DT40 Tdp1-/- hTDP1 cells, no CPT, ATP luminescence, 48 h; 15% of 420,000 active; note: potency is the fitted concentration of half-maximal effect; % is set by controls: 0 for no effect and ±100 for the full control effect; nearly all actives have a fitted effect of over 55% in size
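Stably hTDP1-transfected Tdp1-null chicken DT40 cells were treated with library compounds minus camptothecin and grown for at least 48 hr at 37 °C, after which cellular ATP was quantified by luminescence.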
TDP1 cell CPT: DT40-hTDP1 cell growth loss with CPT; chicken DT40 Tdp1-/-;hTDP1 cells + 20 nM CPT, ATP luminescence, 48 h; Potency, µM (highest dose often 46.2 µM), without a hit: top-dose activity change, negative = growth inhibition, most hits filed as inhibitors; 12% of 420,000 active; AID 686979; note: potency is the fitted concentration of half-maximal effect; % is set by controls: 0 for no effect and ±100 for the full control effect; nearly all actives have a fitted effect of over 55% in size
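Cell growth measured by CellTiter-Glo luminescence after a minimum 48 h, 37 C compound exposure with 20 nM CPT in Tdp1-knockout DT40 cells stably expressing hTDP1, seeded 400/well; qHTS titration format.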
MCF10A rereplic: induces DNA re-replication in MCF 10a normal breast cells; MCF 10A DNA re-replication, Hoechst nuclear intensity, 48 h; Potency, µM (highest dose often 46.1 µM), without a hit: top-dose activity, positive = re-replication, usual class: activators; 2.9% of 350,000 active; AID 624296; note: potency is the fitted concentration of half-maximal effect; % of control where 0% means no effect; nearly all actives have a fitted effect of over 50% in size
BCR signal inh: chronic active BCR signaling inhibition. Potency, µM (series often up to 46.1 µM), inactives show at the top dose activity change, negative = inhibition, hits mostly inhibitors. AID 493014. ABC-DLBCL IkBa-CBG/CBR reporter, luminescence ratio, 4 h. 0.05% of 340,000 active; active = well fitted inhibition curve with a large enough effect in the signal ratio, with a control signal flat, not every such curve was filed as active; inconclusive = small, poorly fitted or top-dose-only effect, or effect the other way, or a change in a side signal; the % refers to the signal ratio;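 note: potency is the fitted concentration of half-maximal effect; plate controls were basal doxycycline-induced cells for no effect and cells given 10 µM MG132 for full effect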
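TMD8 ABC-DLBCL cells carrying doxycycline-inducible green luciferase fused to IkappaBalpha plus unfused red luciferase were exposed to compounds (up to 46 uM) for 4 hrs at 37C. Activity came from the overlap-corrected green/red luminescence ratio.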
IL1B secr inh: inhibitors of inflammasome signaling (IL-1 beta secretion). 4.7% of 360,000 active. AID 743279. activity change, % at 57.5 µM. THP-1 LPS/ATP IL-1B secretion, AlphaLISA, 16 h; active compounds read low; in the data active = activity change below about -50%; inconclusive = mostly about -30% to -49%; note: % is set by controls: 0 for no effect and ±100 for the full control effect
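THP-1 cells pretreated 1 hr with compounds (up to 57.5 uM final), then stimulated with LPS (250 ng/mL final) plus ATP (1.25 mM final); secreted IL-1B measured by AlphaLISA after 16 hr, decreased signal indicating inhibition.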
Starred values were filed as active, the others as inactive; ? = inconclusive; · = not tested or not shown; [ ] = dose if it differs, or a comment. Rows were chosen to be rich in hits. Some 19% of all compounds tested hit in one or more screens of this group. Unless noted, calls come from the whole dose curve; as a rule, active = well fitted curve in the direction sought with a large enough effect; inconclusive = small, poorly fitted or top-dose-only effect, or another doubt; inactive = no such curve, though single readings can be large; an effect the other way counts as inactive or inconclusive.

SMILES	SW480 rerep	DT40 TDP1 no CPT	TDP1 cell CPT	MCF10A rereplic	BCR signal inh	IL1B secr inh
COCCNC(=O)C1(C)CCCN(CC(=O)c2ccc(OC)cc2)C1 (stereo not drawn)	·	11%	-12%	·	·	2
Cc1cccc(OCCn2c(-c3ccco3)nc3ccccc32)c1	6.5µM*	?	?	252%[0.0737 µM]	0%	-2
CCN(CC(=O)Nc1c(F)cccc1F)C(=O)C1Cc2ccccc2CN1S(=O)(=O)CC (stereo not drawn)	-2%	-25%	6%	-1%	-15%	-9
Cc1cccc(NS(=O)(=O)c2ccc(C(=O)N3CCCC3)cc2)c1C	9%	15µM*	-17%	19%	-2%	13
Cc1cccc(C(=O)NCC(=O)NCCCSc2ccccc2)c1	3%	?	?	1%	-18%	19
COCCNC(=S)Nc1cccc2cnccc12	2%	4%	-24%	4%	9%	22
Nc1nc2ccccc2n1/N=C/c1cccnc1	-2%	-15%	-5%	3%	·	28
O=C(C1CCCN1C(=O)c1cccs1)N1CCN(S(=O)(=O)c2ccc(F)cc2)CC1 (stereo not drawn)	-25%	-5%	-14%	2%	-1%	-12
CCN(CC)Cc1nc2c(c(=O)[nH]1)C1(CCCC1)Cc1ccccc1-2	-1%	?	21µM*	?	18%	5
Cc1n[nH]c(C)c1N1C(=O)c2cccc3c(N4CCCCCC4)ccc(c23)C1=O	16%	23µM*	?	?	?	-18
COc1ccc(Nc2ncc(C(=O)N3CCN(c4ccc(OC)cc4)CC3)c3ccccc23)cc1	·	16µM*	23µM*	·	·	·
O=C(CCN1C(=O)/C(=C\c2ccccc2Cl)SC1=S)N1CCN(c2ccccc2)CC1	-2%	10µM*	16µM*	6.5µM*	0%	-107*
Cc1c(C(=O)NCc2ccccc2C(F)(F)F)sc(=O)n1Cc1ccc(F)cc1	·	?	21µM*	·	·	-18
CC(=O)n1cc([C@@H]2C=C(C(=O)Nc3ccccc3)O[C@H](OCc3ccc(CO)cc3)C2)c2ccccc21	-17%	13µM*	23µM*	?	?	22
O=C(N1CCN(c2ccccc2F)CC1)C1(c2cccs2)CCOCC1	1%	18µM*	?	-1%	-3%	-16
COc1cc2c(C#CCCO)c(-c3ccsc3)oc(=O)c2cc1OC	-7%	8.2µM*	?	25%	2%	-73*
Cc1ccc(-n2cccn2)c(CN2CCCC(C(=O)c3ccc4c(c3)OCO4)C2)c1 (stereo not drawn)	18%	?	?	19%	-8%	-60*
Cc1cc(C(=O)Nc2nc3c(s2)CCCC3)cs1	20%	?	?	-1%	?	?
CCOc1ccccc1CN1CCN(Cc2ccc3cc(F)ccc3n2)CC1CCO (stereo not drawn)	-41%	-16%	?	?	3%	11
COCOCCn1cc(CN2CCS(=O)(=O)N(Cc3ccc(-c4cccc(CO)c4)cc3)C(C)C2=O)nn1 (stereo not drawn)	·	-15%	1%	·	·	2
Cc1ccc(C(C)NC(=S)NCc2ccc(F)cc2)cc1C (stereo not drawn)	?	?	?	?	-4%	9
O=C(NCc1ccccc1)C1=C[C@@H](c2ccc(C(F)(F)F)cc2)C[C@@H](OCCCCO)O1	9%	26µM*	?	?	·	-6
COCCNC(=S)N(CCc1c(C)[nH]c2ccc(Cl)cc12)Cc1cccs1	?	?	?	?	?	-92*
CCOC(=O)N1CCc2c(sc3c2c(=O)n(Cc2ccccc2)c(=O)n3Cc2c(F)cccc2Cl)C1	·	18µM*	13µM*	·	·	·
COCCOC(=O)C(C#N)c1nc2ccccc2nc1N1CCN(Cc2ccccc2)CC1 (stereo not drawn)	15%	16µM*	23µM*	16%	15%	-8
